13 compounds from PubChem BioAssay (EPA / NIEHS) can be followed below.

In assay [1] the target is human Opioid Receptor Mu (Opiate Mu), OPRM1 (gene 4988) (UniProt P35372). Nature of the assay: NVS_GPCR_hOpiate_mu: NovaScreen (NVS) G Protein-Coupled Receptor Assay for human Opioid Receptor Mu (Opiate Mu) (AID 2283290).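 Further: hits lower bound tracer signal versus DMSO meaning displacement of the ligand.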 The method, boiled down: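 Primary screen in duplicate at 25 uM, with actives followed in concentration series. CHO-derived receptor membranes, cell-free; bound radioligand read by scintillation counting after filtration at 2.5 h, decrease scored against DMSO.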

For assay [2], the target named is D(1A) dopamine receptor (Homo sapiens) (UniProt P21728). Nature of the assay: NVS_GPCR_hDRD1: NovaScreen (NVS) G Protein-Coupled Receptor Assay for human Dopamine Receptor D1 (DRD1) (AID 2283269). The essentials: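 Cell-free competition with radioligand, filter-trapped and scintillation-counted 1 h post-dose, using HEK293-derived human D1 preparation. Duplicate single-point testing at 25 uM first, then concentration series for actives; DMSO served as baseline, loss-of-signal scored.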

Assay [3] deals with human Neurokinin, NK2 Receptor, TACR2 (gene 6865) (UniProt P21452). Kind of assay: NVS_GPCR_hNK2: NovaScreen (NVS) G Protein-Coupled Receptor Assay for human Neurokinin, NK2 Receptor (AID 2283278).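 Further: actives reduce bound radioligand signal relative to DMSO baseline.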 The method, boiled down:
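Cell-free radioligand binding using receptor protein extracted from CHO cells; readings taken 4 hours after chemical dosing by filter-based scintillation counting. Primary screen ran single concentration (25 uM) in duplicate; actives followed up in concentration series, loss-of-signal versus DMSO baseline.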

For assay [4], the target named is human Thromboxane A2 Receptor (TXA2), TBXA2R (gene 6915) (UniProt P21731). Kind of assay: NVS_GPCR_hTXA2: NovaScreen (NVS) G Protein-Coupled Receptor Assay for human Thromboxane A2 Receptor (TXA2) (AID 2283282).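 Further: actives reduce bound radioligand signal relative to DMSO baseline.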 The essentials: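 Biochem binding, human platelets, cell-free; competitive radioligand displacement; 1 h; filter radiodetection. 25 uM duplicate primary, conc. series secondary; DMSO neg. ctrl.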

For assay [5], the system named is 5-hydroxytryptamine receptor 2C (pig). Kind of assay: NVS_GPCR_p5HT2C: NovaScreen (NVS) G Protein-Coupled Receptor Assay for pig Serotonin, 5-Hydroxytryptamine Receptor 2C (5HT2C) (AID 2283288). The essentials: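 Pig choroid plexus membranes; radioligand competitive binding, filter-based scintillation counting, read 1 h after dosing. Primary screen in duplicate at 25 uM; actives then run as concentration series; loss of signal versus DMSO baseline.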

Assay [6] deals with human Adrenergic, Beta 1 Receptor (Adrb1), ADRB1 (gene 153) (UniProt P08588). Nature of the assay: NVS_GPCR_hAdrb1: NovaScreen (NVS) G Protein-Coupled Receptor Assay for human Adrenergic, Beta 1 Receptor (Adrb1) (AID 2283258). The essentials:
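Cell-free radioligand displacement on receptor from human neuroepithelioma cells; 2 h after dosing, filter-based scintillation counting. Primary screen in duplicate at 25 uM, actives retested in concentration series; loss of signal vs DMSO baseline.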

Assay [7] addresses human Adrenergic, Alpha 2c Receptor (Adra2C), ADRA2C (gene 152) (UniProt P18825). Nature of the assay: NVS_GPCR_hAdra2C: NovaScreen (NVS) G Protein-Coupled Receptor Assay for human Adrenergic, Alpha 2c Receptor (Adra2C) (AID 2283259). The essentials: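 Radioligand binding on Sf9-expressed receptor membranes, 1 h after chemical dosing, filter-based scintillation read-out. Loss of binding fitted positively versus DMSO; primary duplicate screen at 25 uM, actives retested in concentration series.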

In assay [8] the target is human Dopamine Receptor D4.4 (DRD4.4), DRD4 (gene 1815) (UniProt P21917). Nature of the assay: NVS_GPCR_hDRD4.4: NovaScreen (NVS) G Protein-Coupled Receptor Assay for human Dopamine Receptor D4.4 (DRD4.4) (AID 2283264). The method, boiled down:
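Radioligand displacement on human DRD4.4 from CHO-derived membranes, 1 hour incubation, bound counts read by filtration and scintillation. Primary screen in duplicate at 25 uM; actives followed up in concentration series.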

Assay [9] concerns the target human Dopamine Receptor D2 (DRD2), DRD2 (gene 1813) (UniProt P14416). Nature of the assay: NVS_GPCR_hDRD2s: NovaScreen (NVS) G Protein-Coupled Receptor Assay for human Dopamine Receptor D2 (DRD2) (AID 2283266). The essentials: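 Radioligand displacement used human DRD2 membranes extracted from CHO cells and was read by filter-based scintillation counting after 1.5 hours. Primary screening was in duplicate at 25 uM. Loss of signal versus DMSO was fitted, with concentration series in follow-up.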

For assay [10], the target named is human Histamine 1 Receptor (H1), HRH1 (gene 3269) (UniProt P35367). Nature of the assay: NVS_GPCR_hH1: NovaScreen (NVS) G Protein-Coupled Receptor Assay for human Histamine 1 Receptor (H1) (AID 2283268). The essentials: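 Cell-free radioligand displacement at human H1 receptor, 1 h, filter scintillation counting; primary screen 25 uM in duplicate, hits in concentration series; loss of binding fitted vs DMSO.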

Assay [11] addresses Muscarinic acetylcholine receptor M3 (Homo sapiens) (UniProt P20309). Nature of the assay: NVS_GPCR_hM3: NovaScreen (NVS) G Protein-Coupled Receptor Assay for human Muscarinic, M3 Receptor (AID 2283272). The method, boiled down: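 Radioligand displacement binding on human M3 receptor in CHO-derived membranes, 1 h incubation, filter-based scintillation counting. Primary screen in duplicate at 25 uM; actives followed up in concentration series; loss of signal versus DMSO.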

In assay [12] the target is Muscarinic acetylcholine receptor M5 (Homo sapiens) (UniProt P08912). Kind of assay: NVS_GPCR_hM5: NovaScreen (NVS) G Protein-Coupled Receptor Assay for human Muscarinic, M5 Receptor (AID 2283275). The essentials: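 Radioligand displacement on CHO-derived membrane preparations, 1 h, filter-based scintillation counting. Single-concentration duplicate screen at 25 uM; hits (e.g. 30% inhibition) retested in singleton concentration-response up to 50 uM. Loss of binding fitted versus DMSO.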

In assay [13] the target is human Opioid Receptor Delta 1 (Opiate D1), OPRD1 (gene 4985) (UniProt P41143). Nature of the assay: NVS_GPCR_hOpiate_D1: NovaScreen (NVS) G Protein-Coupled Receptor Assay for human Opioid Receptor Delta 1 (Opiate D1) (AID 2283280). The essentials:
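Radioligand displacement on membranes from CHO cells expressing the receptor, read by filter scintillation counting 1 h after dosing. Duplicate single-point screen at 25 uM, then concentration series for actives; loss of signal versus DMSO.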

Assay [14] has as its target human Purinergic Receptor P2Y, P2RY1 (gene 5028) (UniProt P47900). Kind of assay: NVS_GPCR_hPY2: NovaScreen (NVS) G Protein-Coupled Receptor Assay for human Purinergic Receptor P2Y (AID 2283281). The essentials:
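Cell-free radioligand binding using U937-derived protein, 1 h after dosing, filter-based scintillation counting. Screened in duplicate at 25 uM; actives rerun as concentration-response up to 50 uM; loss of signal versus DMSO.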

The test system of assay [15] is rat Adrenergic, Alpha 1B Receptor (Adra1B), gene 24173. Kind of assay: NVS_GPCR_rAdra1B: NovaScreen (NVS) G Protein-Coupled Receptor Assay for rat Adrenergic, Alpha 1B Receptor (Adra1B) (AID 2283297). The essentials:
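Rat liver membranes, radioligand displacement with filter-based scintillation detection, 1 h incubation. Primary screen in duplicate at 25 uM; actives retested in concentration series; activity relative to DMSO.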

Assay [16] concerns the target human Adrenergic, Beta 3 Receptor (Adrb3), ADRB3 (gene 155) (UniProt P13945). Kind of assay: NVS_GPCR_hAdrb3: NovaScreen (NVS) G Protein-Coupled Receptor Assay for human Adrenergic, Beta 3 Receptor (Adrb3) (AID 2283262). The method, boiled down:
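Membranes from SK-N-MC cells pretreated with isoproterenol and 8-bromo-cAMP were used in a radioligand competitive displacement binding assay. Binding was read by filter-based scintillation counting 1 hour after dosing. Primary screening was in duplicate at 25 uM, with concentration series in follow-up.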

Assay [17] concerns the target mouse Cholecystokinin, CCK1 Receptor (CCKA), Cckar (gene 12425) (UniProt O08786). Kind of assay: NVS_GPCR_mCCKAPeripheral: NovaScreen (NVS) G Protein-Coupled Receptor Assay for mouse Cholecystokinin, CCK1 Receptor (CCKA) (AID 2283285). The essentials: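 Radioligand competitive displacement on mouse pancreatic membranes, 2 h incubation; filter-based scintillation counting, loss of signal versus DMSO. Single-concentration screen at 25 uM in duplicate, actives retested in concentration-response up to 50 uM.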

In assay [18] the target is Muscarinic acetylcholine receptor M2 (Homo sapiens) (UniProt P08172). Kind of assay: NVS_GPCR_hM2: NovaScreen (NVS) G Protein-Coupled Receptor Assay for human Muscarinic, M2 Receptor (AID 2283273). The method, boiled down: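 Radioligand displacement on human M2 receptor membranes from CHO cells, 1 h incubation, filtration with scintillation counting. Primary screen in duplicate at 25 uM; actives retested in concentration series; loss of signal fitted versus DMSO.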

For orientation: AC50 means the concentration giving half of the maximal activity seen.

Results filed as inconclusive are left out. Calls of active or inactive are those of the source. How the source made its calls: active means hit-call score of the fitted dose curve at least 0.9, where 1 is the maximum; inconclusive means response in the unintended direction; inactive means score below 0.9.

human Thromboxane A2 Receptor (TXA2), TBXA2R (gene 6915), sequence (P21731 whole entry, looked up): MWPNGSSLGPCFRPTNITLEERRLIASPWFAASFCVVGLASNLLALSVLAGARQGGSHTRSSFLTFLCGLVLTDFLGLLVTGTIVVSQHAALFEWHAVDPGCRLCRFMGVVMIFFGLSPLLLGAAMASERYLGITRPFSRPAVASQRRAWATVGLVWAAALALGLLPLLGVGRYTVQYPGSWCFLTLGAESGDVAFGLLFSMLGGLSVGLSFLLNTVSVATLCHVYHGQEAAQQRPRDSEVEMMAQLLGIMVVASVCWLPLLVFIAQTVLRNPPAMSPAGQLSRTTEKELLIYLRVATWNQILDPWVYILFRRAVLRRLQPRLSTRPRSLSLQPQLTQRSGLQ
human Neurokinin, NK2 Receptor, TACR2 (gene 6865), sequence (P21452 whole entry, looked up): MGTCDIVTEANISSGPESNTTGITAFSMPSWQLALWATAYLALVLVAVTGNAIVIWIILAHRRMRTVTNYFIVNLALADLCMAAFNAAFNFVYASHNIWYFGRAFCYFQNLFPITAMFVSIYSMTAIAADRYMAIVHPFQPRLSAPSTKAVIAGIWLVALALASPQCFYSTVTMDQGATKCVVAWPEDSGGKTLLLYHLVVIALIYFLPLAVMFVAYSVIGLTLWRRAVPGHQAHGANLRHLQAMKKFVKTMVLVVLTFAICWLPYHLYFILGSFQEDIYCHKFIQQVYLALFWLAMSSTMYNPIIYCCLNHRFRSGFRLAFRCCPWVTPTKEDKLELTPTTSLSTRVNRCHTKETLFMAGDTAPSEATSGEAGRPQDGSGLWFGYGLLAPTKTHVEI
D(1A) dopamine receptor (Homo sapiens), sequence (P21728 whole entry, looked up): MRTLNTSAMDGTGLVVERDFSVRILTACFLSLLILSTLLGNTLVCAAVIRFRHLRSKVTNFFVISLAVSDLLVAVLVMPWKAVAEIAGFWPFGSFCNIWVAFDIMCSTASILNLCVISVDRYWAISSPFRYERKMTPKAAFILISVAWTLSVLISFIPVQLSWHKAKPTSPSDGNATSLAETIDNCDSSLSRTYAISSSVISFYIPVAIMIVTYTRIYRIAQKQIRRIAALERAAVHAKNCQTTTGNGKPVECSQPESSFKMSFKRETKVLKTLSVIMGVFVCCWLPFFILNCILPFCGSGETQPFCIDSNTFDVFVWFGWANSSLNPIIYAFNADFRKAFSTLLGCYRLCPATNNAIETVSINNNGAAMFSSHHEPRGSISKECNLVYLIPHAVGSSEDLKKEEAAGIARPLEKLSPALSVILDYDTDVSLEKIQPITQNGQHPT
human Opioid Receptor Mu (Opiate Mu), OPRM1 (gene 4988), sequence (P35372 whole entry, looked up): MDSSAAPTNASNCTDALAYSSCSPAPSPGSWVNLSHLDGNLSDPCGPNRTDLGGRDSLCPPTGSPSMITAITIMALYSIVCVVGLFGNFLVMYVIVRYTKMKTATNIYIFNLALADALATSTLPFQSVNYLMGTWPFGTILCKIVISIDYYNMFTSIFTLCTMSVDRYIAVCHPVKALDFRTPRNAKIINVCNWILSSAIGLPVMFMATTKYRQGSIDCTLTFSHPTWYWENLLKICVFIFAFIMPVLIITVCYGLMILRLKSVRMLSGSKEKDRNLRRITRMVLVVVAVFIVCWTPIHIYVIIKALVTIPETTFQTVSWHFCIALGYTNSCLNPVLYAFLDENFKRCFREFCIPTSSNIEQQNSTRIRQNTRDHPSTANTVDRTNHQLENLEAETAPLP
human Adrenergic, Beta 1 Receptor (Adrb1), ADRB1 (gene 153), sequence (P08588 whole entry, looked up): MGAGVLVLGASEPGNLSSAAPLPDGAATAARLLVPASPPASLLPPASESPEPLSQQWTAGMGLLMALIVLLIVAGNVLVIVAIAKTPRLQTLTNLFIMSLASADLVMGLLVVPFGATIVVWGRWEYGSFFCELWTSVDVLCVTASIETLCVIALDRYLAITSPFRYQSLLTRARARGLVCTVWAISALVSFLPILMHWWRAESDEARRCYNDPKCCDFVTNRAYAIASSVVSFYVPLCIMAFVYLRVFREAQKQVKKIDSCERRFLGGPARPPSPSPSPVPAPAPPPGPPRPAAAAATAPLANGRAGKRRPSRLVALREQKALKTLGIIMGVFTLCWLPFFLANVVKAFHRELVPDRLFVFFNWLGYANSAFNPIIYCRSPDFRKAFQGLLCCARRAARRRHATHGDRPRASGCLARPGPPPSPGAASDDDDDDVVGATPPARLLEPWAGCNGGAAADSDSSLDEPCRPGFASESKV
human Adrenergic, Beta 3 Receptor (Adrb3), ADRB3 (gene 155), sequence (P13945 whole entry, looked up): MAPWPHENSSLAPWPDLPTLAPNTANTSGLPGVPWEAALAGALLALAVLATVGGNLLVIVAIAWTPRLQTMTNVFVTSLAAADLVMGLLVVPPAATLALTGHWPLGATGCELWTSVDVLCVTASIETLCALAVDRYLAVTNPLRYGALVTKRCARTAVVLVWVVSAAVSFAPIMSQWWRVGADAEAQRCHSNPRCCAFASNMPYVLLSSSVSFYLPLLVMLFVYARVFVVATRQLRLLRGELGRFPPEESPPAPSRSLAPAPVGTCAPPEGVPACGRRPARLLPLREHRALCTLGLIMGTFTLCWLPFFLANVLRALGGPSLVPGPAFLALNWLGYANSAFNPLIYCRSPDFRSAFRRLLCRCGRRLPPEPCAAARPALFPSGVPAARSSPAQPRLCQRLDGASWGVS
human Dopamine Receptor D2 (DRD2), DRD2 (gene 1813), sequence (P14416 whole entry, looked up): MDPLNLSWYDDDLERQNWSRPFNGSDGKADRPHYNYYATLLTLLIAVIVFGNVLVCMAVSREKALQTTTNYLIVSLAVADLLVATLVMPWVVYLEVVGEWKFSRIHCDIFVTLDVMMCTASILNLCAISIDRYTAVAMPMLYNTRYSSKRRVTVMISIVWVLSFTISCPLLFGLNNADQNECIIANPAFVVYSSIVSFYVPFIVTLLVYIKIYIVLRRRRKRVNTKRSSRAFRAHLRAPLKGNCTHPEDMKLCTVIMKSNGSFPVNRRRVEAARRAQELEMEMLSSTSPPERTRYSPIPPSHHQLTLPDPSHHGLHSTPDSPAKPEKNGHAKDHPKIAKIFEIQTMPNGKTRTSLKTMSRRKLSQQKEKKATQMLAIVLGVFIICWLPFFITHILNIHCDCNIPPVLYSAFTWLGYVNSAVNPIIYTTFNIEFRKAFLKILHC
human Dopamine Receptor D4.4 (DRD4.4), DRD4 (gene 1815), sequence (P21917 whole entry, looked up): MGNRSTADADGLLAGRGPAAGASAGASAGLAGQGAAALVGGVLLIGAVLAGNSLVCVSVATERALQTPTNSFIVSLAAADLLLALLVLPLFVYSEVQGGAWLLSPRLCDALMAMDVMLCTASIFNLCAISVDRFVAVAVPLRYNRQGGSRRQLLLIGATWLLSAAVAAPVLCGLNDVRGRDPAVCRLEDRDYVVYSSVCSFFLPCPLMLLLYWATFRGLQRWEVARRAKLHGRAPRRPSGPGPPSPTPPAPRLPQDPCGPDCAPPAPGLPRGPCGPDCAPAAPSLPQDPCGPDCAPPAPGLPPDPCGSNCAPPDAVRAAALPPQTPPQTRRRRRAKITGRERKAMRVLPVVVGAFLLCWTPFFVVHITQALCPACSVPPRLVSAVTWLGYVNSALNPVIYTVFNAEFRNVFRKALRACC
human Opioid Receptor Delta 1 (Opiate D1), OPRD1 (gene 4985), sequence (P41143 whole entry, looked up): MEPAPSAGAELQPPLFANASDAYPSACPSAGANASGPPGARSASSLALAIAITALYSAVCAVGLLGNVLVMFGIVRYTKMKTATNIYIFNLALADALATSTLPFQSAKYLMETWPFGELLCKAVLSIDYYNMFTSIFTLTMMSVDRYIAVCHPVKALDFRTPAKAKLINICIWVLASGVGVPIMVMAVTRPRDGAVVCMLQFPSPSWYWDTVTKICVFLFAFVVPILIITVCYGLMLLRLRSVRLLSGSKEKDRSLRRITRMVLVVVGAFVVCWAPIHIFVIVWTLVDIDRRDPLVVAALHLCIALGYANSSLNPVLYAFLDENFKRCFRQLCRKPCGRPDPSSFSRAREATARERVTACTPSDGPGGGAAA
mouse Cholecystokinin, CCK1 Receptor (CCKA), Cckar (gene 12425), sequence (O08786 whole entry, looked up): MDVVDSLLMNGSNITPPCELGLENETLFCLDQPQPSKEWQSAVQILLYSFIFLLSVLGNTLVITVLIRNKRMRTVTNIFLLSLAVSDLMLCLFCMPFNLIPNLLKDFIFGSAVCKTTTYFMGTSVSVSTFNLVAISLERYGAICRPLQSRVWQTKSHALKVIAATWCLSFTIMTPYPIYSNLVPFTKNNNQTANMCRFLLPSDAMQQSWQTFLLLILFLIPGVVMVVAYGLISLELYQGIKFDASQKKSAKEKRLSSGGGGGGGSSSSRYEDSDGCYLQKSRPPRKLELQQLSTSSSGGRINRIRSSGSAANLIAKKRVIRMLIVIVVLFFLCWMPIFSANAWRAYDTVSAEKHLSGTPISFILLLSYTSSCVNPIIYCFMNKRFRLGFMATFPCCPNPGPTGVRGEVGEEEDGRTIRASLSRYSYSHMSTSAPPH
human Purinergic Receptor P2Y, P2RY1 (gene 5028), sequence (P47900 whole entry, looked up): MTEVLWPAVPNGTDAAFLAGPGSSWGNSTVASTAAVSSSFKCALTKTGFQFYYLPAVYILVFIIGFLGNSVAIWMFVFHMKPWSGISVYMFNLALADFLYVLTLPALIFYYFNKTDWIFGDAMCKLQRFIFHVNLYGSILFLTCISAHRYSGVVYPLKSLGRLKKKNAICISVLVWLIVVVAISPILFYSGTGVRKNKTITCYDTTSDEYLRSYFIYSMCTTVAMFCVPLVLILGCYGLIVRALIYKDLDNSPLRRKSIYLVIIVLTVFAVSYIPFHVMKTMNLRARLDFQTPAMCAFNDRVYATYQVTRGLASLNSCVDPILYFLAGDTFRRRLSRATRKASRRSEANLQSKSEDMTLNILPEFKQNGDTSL

With `CCOP(=O)(OCC)SCCSCC`, in [1], the compound was called inactive.
For the compound `Brc1c(Br)c(Br)c(Oc2c(Br)c(Br)c(Br)c(Br)c2Br)c(Br)c1Br`, the outcome in assay [2] was inactive.
`CC(C)(C)c1cc([N+](=O)[O-])cc(C(C)(C)C)c1O`: in [2], the call was inactive.
In the case of `Cc1ccc(OP(=O)(Oc2ccc(C)cc2C)Oc2ccc(C)cc2C)c(C)c1`, the figures for the concentration at half-maximal activity (AC50) in assay [2] and in assay [3] were 14.3 µM (active) and 8.63 µM (active), respectively.
For the compound `Oc1ccc(Cc2ccc(O)cc2)cc1`, the compound was called inactive in assay [2] and in [4].
For the compound `c1ccc2sc(SNC3CCCCC3)nc2c1`, the AC50 in assay [3] was 0.0784 µM (active); in assay [4], 1.12 µM (active).
`COC(=O)Nc1cccc(OC(=O)Nc2cccc(C)c2)c1`: the concentration at half-maximal activity (AC50) in [5] was 25 µM (active).
Consider `CCCCCCCCCCCCc1cccc(S(=O)(=O)O)c1`, for which the AC50 in assay [6] is 9.54 µM (active); in assay [7], 6.82 µM (active); in [8] it was 13.6 µM (active); in assay [9], 22.5 µM (active); in assay [10], 25.4 µM (active); in assay [2], 7.44 µM (active). Further, the half-maximal activity concentration (AC50) in [11] is 16.3 µM (active); in [12] it was 28.4 µM (active); in assay [13], 11.8 µM (active); in assay [4], 8.31 µM (active); in [1], 14.4 µM (active); in [15] it was 22.5 µM (active). In addition, the outcome in assay [3] and in [14] was inactive.
With `O=C(O)C1(c2ccc3c(c2)OC[C@H](Cc2ccc(-c4ccccc4)cc2)[C@H]3O)CCCC1`, the AC50 in [6] is 25 µM (active). In addition, the result in [16] was inactive.
`O=C(N[C@H]1CN2CCC1CC2)c1ccc2c(c1)OCCO2`: the call in assay [4] and in assay [17] was inactive.
In the case of `N#Cc1ccccc1N`, the call in assay [2] was inactive.
In the case of `CCCCCCCCCCCCN(C)C`, the call in assay [2] was inactive. The AC50 in assay [18] is 22.6 µM (active).
As for `CCCCCCCCCCBr`, the call in assay [2] was inactive.
